ANO1 block = TMEM16A chloride channel inhibitors, primary screen, cell-based, HTS; Anoctamin-1 (Mus musculus), Q8BHY3; HEK293 TMEM16A/YFP iodide influx fluorescence, ionomycin; normalized B-score (activity score, 25-100; higher = stronger inhibition) at 10 µM; 1.2% of 310,000 active; AID 588511, 2011;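 active = ratio plate-corrected score three or more library SD toward inhibition, starting fluorescence score within five deviations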;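 note: score derived from kinetic fluorescence span divided by baseline fluorescence per well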
TMEM16A act = TMEM16A chloride channel activators or potentiators, primary screen, cell-based, HTS; AID 623877, 2012; B-score at 10 µM; Anoctamin-1 (Mus musculus), Q8BHY3; HEK293 TMEM16A/YFP-H148Q/I152L, iodide quench fluorescence; active compounds read low; 0.3% of 340,000 active;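 active = fluorescence-ratio B-score plate-corrected deviation score at least 3 library SD below zero, with starting fluorescence score within 5 deviations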;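 note: channel opened by trigger with iodide after compound preincubation; score built on the fluorescence ratio of max minus min over baseline; more negative score means more quench and so TMEM16A activation or potentiation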
CHT PAM = CHT positive allosteric modulators, primary screen, cell-based, membrane potential dye, choline EC20 | CHT-expressing cells; active compounds read high; LV-AA mutant CHT in HEK293 cells | B-score at 10 µM | 0.49% of 310,000 active | AID 488977, 2010;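 active = initial fluorescence not abnormally high and integrated response B-score, plate-corrected, over 3 SD above library mean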
PKA-R2B act = activators of PKA-R2B holoenzyme, primary screen, biochemical, fluorescence polarization, Cy5-IP20, human; PKA-R2B holoenzyme dissociation; R2B truncated from residue 108, S112A mutant; 0% DMSO only, 100% 113 µM cGMP; cAMP-dependent protein kinase catalytic subunit beta (Homo sapiens) + cAMP-dependent …; activation, % at 11.4 µM; AID 504700, 2011; 0.079% of 340,000 active;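 active = activation above a cutoff set at the mean over all compounds plus 3 SD, cut at about 18% in these data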;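 note: higher means more holoenzyme dissociation and a rise in polarization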
PKA-R1A activ = activators of PKA-R1A holoenzyme, primary screen, biochemical, fluorescence polarization, Cy5-IP20, bovine R1A, mouse PKAc; cAMP-dependent protein kinase type I-alpha regulatory subunit (Bos taurus) + …; PKA-R1A dissociation; scaled: DMSO 0%, 113 µM cGMP 100%; activation, % at 11.4 µM; 0.083% of 340,000 active;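 active = percent activation above the mean of all tested compounds plus 3 SD, cut at about 19% in these data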;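 note: higher means more PKAc released from R1A so a rise in polarization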
CHT inh = inhibitors of human choline transporter CHT; 0.86% of 310,000 active; B-score at 10 µM; High affinity choline transporter 1 (Homo sapiens), Q9GZV3; CHT-expressing cells, membrane potential dye, choline response; active compounds read low;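 active = B-score over 3 SD under the library average, and starting fluorescence ratio not unusually high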;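 note: choline stimulus applied at its EC90 after an EC20 pre-addition; B-score computed on integrated fluorescence ratio after choline addition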
CHT activ conf = CHT activators, confirmation, cell-based, membrane potential dye, duplicate. shares compounds with CHT PAM. CHT-expressing cells, membrane potential dye fluorescence (FDSS); % of choline EC20–EC90 response window; HEK293 expressing CHT LV-AA mutant; choline added at its EC20. activation, % at 10 µM. 91% of 2,500 active;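 active = primary screen active, with duplicate mean activation above negative control mean plus 3 SD, cut at about 11% in these data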
HEK293 MP dye = membrane potential response in parental HEK293 cells, counter-screen for CHT activator project, cell-based, membrane potential dye. shares compounds with CHT PAM. membrane potential dye fluorescence (FDSS); measured after EC20 choline addition. ratio readout change at 10 µM, hits read low. 62% of 2,500 active;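 active = duplicate-averaged ratio beyond 3 SD from buffer wells, up or down, though filed actives are nearly all decreases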
Of the large screens only hits and unclear results are named; the others gave an inactive call (follow-up assays come after a bar, where shown). A selection: hits, their analogues and other compounds. The true share with any hit is near 2.5%.

CCOc1ccc(S(=O)(=O)Nc2ccc3c(c2)OCO3)cc1	none
COc1ccc(C(=O)Nc2ccncc2)c(OC)c1	CHT PAM 6.6 | CHT activ conf 21 | HEK293 MP dye -56
COc1cccc(N2CCN(C(=O)c3ccc(CS(=O)Cc4ccc(C)cc4)o3)CC2)c1 (configuration not stated)	none
CCN1CCc2c(sc(N)c2C#N)C1	none | CHT activ conf 36.8 | HEK293 MP dye -38.8
CN(C)CCNc1nc(-c2ccco2)c2c(c1C#N)CC(C)(C)OC2	CHT PAM 11 | CHT activ conf 65 | HEK293 MP dye -91
C/C(=N\N=C(N)N)c1cccc([N+](=O)[O-])c1	CHT PAM 6.4 | CHT activ conf 27 | HEK293 MP dye -57
Cc1nc2c(ncn2-c2ccccc2)c(=O)n1NC(=O)CN1CCCCC1	none
CC(=O)N(c1ccccc1)c1ccc([N+](=O)[O-])cc1[N+](=O)[O-]	none
COCCSc1nc(N)c2c3c(sc2n1)CN(C)CC3	CHT PAM 6.39 | CHT activ conf 41.3 | HEK293 MP dye -50.9
Cc1nc2ccccn2c1C(=O)N/N=C/c1ccccc1	none
COC(=O)c1ccc(N2CCN(C)CC2)c(NC(=O)c2cccnc2)c1	CHT PAM 10.3 | CHT activ conf 51.8 | HEK293 MP dye -101
CCOc1ccc(C(C)=O)cc1CSC(=N)N	none | CHT activ conf 12.6 | HEK293 MP dye -45.4
Cc1cc(=O)oc2c3c(cc(OCC(=O)NCCCn4ccnc4)c12)OC(C)(C)CC3	none | CHT activ conf 24 | HEK293 MP dye -36
CC1(C)Cc2c(C#N)c(OCC(=O)c3ccc(Cl)cc3)nc(-c3ccco3)c2CO1	CHT PAM 13 | CHT activ conf inactive | HEK293 MP dye inactive
O=C(C[n+]1ccccc1)N/N=C/c1cc(Br)cc(Br)c1O	none
Cn1c(=O)[nH]c(=O)c2c1nc(N1CCN(C(=O)c3ccco3)CC1)n2CCCSc1ncccn1	none (no result: ANO1 block, CHT PAM, CHT inh)
CCCCCCSc1ccc([C@H]2N[C@@](CC(C)C)(C(=O)OC)[C@H]3C(=O)N(C)C(=O)[C@@H]23)cc1OC	CHT PAM 7.2 | CHT activ conf 18 | HEK293 MP dye inactive
CN1CCN(C(=O)c2ccc(CSc3nc4ccncc4n3Cc3ccc(F)cc3)cc2)CC1	none
Cc1c(C(=O)Nc2ccncc2)sc2nc(-c3ccccc3)cn12	none | CHT activ conf 30.4 | HEK293 MP dye -32.4
Cc1nnc(SCCn2c(N3CCN(C)CC3)nc3c2c(=O)[nH]c(=O)n3C)s1	CHT PAM 6.87 | CHT activ conf 58.8 | HEK293 MP dye -67.2
N#Cc1c(NCCN)nc(-c2ccco2)c2c1CCCC2	none | CHT activ conf 39 | HEK293 MP dye -73
O=C(COc1ccccc1)NCC(c1ccco1)N1CCN(c2ccccc2)CC1 (configuration not stated)	CHT PAM 8.04 | CHT activ conf 45.2 | HEK293 MP dye inactive
Cc1ccc(C)c(S(=O)(=O)N2CCN(C(=O)c3cc(S(=O)(=O)NCc4ccccc4)ccc3C)CC2)c1	none | CHT activ conf 22 | HEK293 MP dye inactive
